The text below walks through data of PubChem BioAssay AID1345085 (National Center for Advancing Translational Sciences (NCATS), 2018).

Inconclusive results are not listed. A number with no mark means an inactive call. The source made the active and inactive calls. Calls come from the whole dose curve; as a rule, active = well fitted cell-killing curve with a large enough effect; inconclusive = small, poorly fitted or top-dose-only effect, or effect the other way; inactive = no such curve, though single readings can be large or run the other way. *1 amine or outer side, *2 acyl side, *3 side chain or, on linkers, in order; H or OH if unused. Where a SMILES comes first, the peptide text is derived from it. Bridges are numbered along the chain shown (N, C = ends). Roman numbers before positions name the chains, in order. [ ]: non-standard residue; d: D form. Actinocin(9to1) = Cc1c2oc3c(C)ccc(C(=O)[*:1])c3nc-2c(C(=O)[*:2])c(N)c1=O; NMeV = CN[C@H](C(=O)O)C(C)C; Sar = CNCC(=O)O
% is set by controls: 0 for no effect and ±100 for the full control effect; potency is the fitted concentration of half-maximal effect.

The test concerns Tov-21-G. Nature of the test: Confirmatory qHTS for gynecologic anti-cancer compounds from libraries of approved drugs and bioactive compounds. Note: nearly all actives have a fitted effect of over 55% in size. As to conditions: gynecologic cancer cell panel viability, ATPlite luminescence, 48 h; series mostly up to 57.7 µM; activity change, negative = viability loss: at the top concentration. The method in brief:
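Seeding 1,000 cells per well preceded overnight (16 h) attachment, after which 48 h drug treatment across 57.5 uM–0.977 nM (11 points) was applied. Remaining cellular ATP, detected by ATPlite luminescence, defined IC50.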
A general note: qHTS replaces the single test concentration by a dilution series.
On to `COc1cc2c(Nc3ccc(NC(=O)c4ccccc4)cc3)ncnc2cc1OCCCN1CCOCC1`, for which the Potency was 19.3 µM (active). In the case of `CN1CCN(Cc2ccc(NC(=O)Nc3ccc(Oc4cc(NC(=O)C5CC5)ncn4)cc3)cc2C(F)(F)F)CC1`, the Potency is 0.432 µM (active). In the case of `C#C[C@]1(O)CC[C@H]2[C@@H]3CCC4=CC(=O)CC[C@@H]4[C@H]3CC[C@@]21CC`, the “activity change, negative = viability loss” value is 12.4%. On to `O=C(CCCCCCC(=O)Nc1ccccc1)NO`, for which the Potency is 4.85 µM (active).

Turning to `Cc1ccc(C(=O)Nc2ccc(CN3CCN(C)CC3)c(C(F)(F)F)c2)cc1C#Cc1cnc2[nH]ncc2c1`, the Potency was 0.0273 µM (active).

On to `Cc1c2oc3c(C)ccc(C(=O)N[C@@H]4C(=O)N[C@H](C(C)C)C(=O)N5CCC[C@H]5C(=O)N(C)CC(=O)N(C)[C@@H](C(C)C)C(=O)O[C@@H]4C)c3nc-2c(C(=O)N[C@@H]2C(=O)N[C@H](C(C)C)C(=O)N3CCC[C@H]3C(=O)N(C)CC(=O)N(C)[C@@H](C(C)C)C(=O)O[C@@H]2C)c(N)c1=O` (I: T[dV]P[Sar][NMeV] / II: T[dV]P[Sar][NMeV]; ester I:1-I:C, II:1-II:C; linker I:N-II:N via Actinocin(9to1)), for which the Potency was 0.685 µM (active). For `CNC(=O)CN1CCC(Oc2cc3c(Nc4cccc(Cl)c4F)ncnc3cc2OC)CC1`, the Potency was 7.69 µM (active). `O=C1NC(=O)C(c2cnc3ccccn23)=C1c1cn2c3c(cccc13)CN(C(=O)N1CCOCC1)CC2`: the Potency is 0.544 µM (active).

`Nc1ccccc1NC(=O)c1ccc(CNc2nccc(-c3cccnc3)n2)cc1`: the Potency is 2.43 µM (active). With `O=C(CCCCCCNC(=O)c1cnc(N(c2ccccc2)c2ccccc2)nc1)NO`, the Potency was 21.7 µM (active). As for `COC(C(=O)N1Cc2[nH]nc(NC(=O)c3ccc(N4CCN(C)CC4)cc3)c2C1)c1ccccc1` (configuration not stated), the Potency is 1.37 µM (active). With `CC(=O)NCC(=O)N1C2CCC1c1cc(Nc3ncc(C(F)(F)F)c(NC4CCC4)n3)ccc12` (configuration not stated), the Potency was 3.06 µM (active). As to `Cc1cc(CN2CCN(c3c(Br)cnc4nc(-c5ccc(N6CCN(C)CC6)cc5)[nH]c34)CC2)no1`, the Potency was 24.3 µM (active). Turning to `Cc1cncc2cccc(S(=O)(=O)N3CCCN(C(=O)CN)C[C@@H]3C)c12`, the “activity change, negative = viability loss” value is -18.6%. On to `COc1cc(F)c(F)c(Nc2ccc(I)cc2F)c1NS(=O)(=O)C1(CC(O)CO)CC1` (configuration not stated), for which the Potency was 13.7 µM (active). The same measure, in the same setting: for `CC(Oc1ccc2[nH]nc(/C=C/c3cnn(CCO)c3)c2c1)c1c(Cl)cncc1Cl` (configuration not stated) the value was 6.11 µM (active).

As to `Cc1nc(N)ncc1-c1nc(N2CCOCC2)c2sc(C(C)(C)O)cc2n1`, the Potency is 1.53 µM (active).

As to `CC(C)CC(=O)Nc1n[nH]c2c1CN(C(=O)C1CCN(C)CC1)C2(C)C`, the Potency was 3.85 µM (active). In the case of `C=CC(=O)Nc1cccc(Oc2nc(Nc3ccc(N4CCN(C)CC4)cc3)ncc2Cl)c1`, the Potency is 3.85 µM (active). The same measure, in the same setting: for `CNC1CCC(N(Cc2cccc(-c3ccncc3)c2)C(=O)c2sc3ccccc3c2Cl)CC1` (configuration not stated) the value was 19.3 µM (active).

For `O=C1N(c2ccccc2)c2ccccc2C1(Cc1ccncc1)Cc1ccncc1`, the “activity change, negative = viability loss” value was 18.7%.

With `Fc1cc(-c2cccc3ncc(-c4cnn(C5CCNCC5)c4)nc23)cc(F)c1CN1CCOCC1`, the Potency was 12.2 µM (active). As to `CNC(=O)c1ccccc1Nc1nc(Nc2ccc(N3CCOCC3)cc2OC)ncc1Cl`, the Potency was 3.85 µM (active). `CNC(=O)c1nn(C)c2c1C(C)(C)Cc1cnc(Nc3ccc(N4CCN(C)CC4)cc3)nc1-2`: the Potency was 0.122 µM (active). On the same count and under the same terms, for `CN(NC(=O)CC(=O)NN(C)C(=S)c1ccccc1)C(=S)c1ccccc1` the value was 0.153 µM (active); for `Nc1nc(Cl)nc2c1ncn2C1OC(CO)C(O)C1F` (configuration not stated), 3.43 µM (active). Turning to `CC1(C)[C@@H](O)CC[C@]2(C)[C@H]3C(=O)C=C4[C@@H]5C[C@@](C)(C(=O)O)CC[C@]5(C)CC[C@@]4(C)[C@]3(C)CC[C@@H]12`, the “activity change, negative = viability loss” value is 17.3%. Regarding `CN1CCCC(n2nc(Cc3ccc(Cl)cc3)c3ccccc3c2=O)CC1` (configuration not stated), the Potency was 30.6 µM (active). The same measure, in the same setting: for `CCn1c(-c2nonc2N)nc2c(C#CC(C)(C)O)ncc(OCC3CCCNC3)c21` (configuration not stated) the value was 0.0306 µM (active). Consider `CC(C)n1c(/C=C/[C@@H](O)C[C@@H](O)CC(=O)O)c(-c2ccc(F)cc2)c2ccccc21`, for which the “activity change, negative = viability loss” value is -20.4%. Consider `CC[C@]1(O)C[C@H]2CN(CCc3c([nH]c4ccccc34)[C@@](C(=O)OC)(c3cc4c(cc3OC)N(C=O)[C@H]3[C@@](O)(C(=O)OC)[C@H](OC(C)=O)[C@]5(CC)C=CCN6CC[C@]43[C@@H]65)C2)C1`, for which the Potency is 0.611 µM (active). On the same count and under the same terms, for `COCCOc1nc(-c2ccc(Cl)c(Cl)c2)n(-c2ccc(NC(=O)CCl)cc2)n1` the value was 1.72 µM (active).
